Source: PubChem (National Center for Advancing Translational Sciences (NCATS))
In the library only some 2.4% were active in any assay of this set; here they are far more common.
PINK1 modulator: PINK1 expression modulation; PINK1 immunofluorescence, high-content cytometry, 24 h; Potency, µM (titrated, usually from 76.6 µM), for the others: at the top dose activation (PINK1 increase), usual class: activators; 0.2% of 410,000 active; AID 624263; active = well fitted activation curve with a large enough effect; inconclusive = small, poorly fitted or top-dose-only effect; cell line not stated here; also: % of control where 0% means no effect; nearly all actives have a fitted effect of over 65% in size
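Fluorescence from anti-PINK1 antibody, together with nuclear and cell stains, was scanned on a laser-scanning cytometer. Before staining, stable-line cells were incubated 24 hours with compounds at 5 concentrations; primary antibody 12 h at 10 degrees C.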
A549 tox: counter-screen for Nrf2 inhibitors: cytotoxicity in A549 cells. A549 ARE-Fluc cells, CellTiter-Fluor viability, 18-24 h. Potency, µM (series often up to 46 µM), for the others: top-dose activity change, negative = cytotoxicity, usual class: inhibitors. 0.16% of 390,000 active. AID 504648; also: % is scaled to controls: 0 for no effect and ±100 for the full control effect
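A549 ARE_Fluc cells in 5% FBS OPTI-MEM were exposed to compounds in concentration-response for 18-24 h at 37 deg C. Viability was read by CellTiter-Fluor fluorescence (Ex 405/Em 525) after 30 min, before the luciferase read.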
Nrf2 inh: inhibitors of Nrf2 signaling; AID 504444; Potency, µM (top dose mostly 46 µM), without a hit: at the top dose activity change, negative = inhibition, usual class: inhibitors; A549 ARE-Fluc reporter, luciferase luminescence, 18-24 h; 2.1% of 360,000 active; also: % is scaled to controls: 0 for no effect and ±100 for the full control effect; nearly all actives have a fitted effect of over 60% in size
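Two sequential reads on A549 ARE_Fluc cells exposed to compound for 18-24 h: a CellTiter-Fluor fluorescence read for viability, then a luciferase luminescence read for Nrf2/ARE activity.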
Nrf2 ARE act: activators of Nrf2 (ARE) signaling; AID 624171; Potency, µM (titrated, usually from 46.1 µM), for inactives: at the top dose activation, actives largely listed as activators; 0.31% of 410,000 active; AREc32 ARE-luciferase reporter (MCF7-derived line), luminescence, 24 h; also: % of control where 0% means no effect; nearly all actives have a fitted effect of over 65% in size
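ARE activation measured as luciferase luminescence (Steady-Glo, 30 min RT) in AREc32_Fluc cells after 24 hr compound exposure at 37 deg C, 5% CO2; cells seeded overnight at 1000/well in OPTI-MEM, 5% FBS.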
Epigenetic derep: derepresses silenced GFP reporter in murine cells; 0.2% of 280,000 active; Potency, µM (doses to about 53.9 µM), inactives show at the highest dose GFP activation, hits mostly activators; murine LDR cells, GFP reporter derepression, 30 h; also: % of control where 0% means no effect; nearly all actives have a fitted effect of over 60% in size
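Murine LDR cells bearing a silenced CMV-driven GFP reporter were exposed to compound for 30 h at 37 C. After PBS washes, GFP-positive cells (20-120 um objects) counted by laser-scanning microplate cytometry.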
* marks the source's active call; other numbers are inactive results; [ ] = another dose, or the depositor's remark. Unless noted, calls follow the shape of the dose curve; as a rule, active = well fitted curve in the direction sought with a large enough effect; inconclusive = small, poorly fitted or top-dose-only effect, or another doubt; inactive = no such curve, though single readings can be large; an effect the other way counts as inactive or inconclusive. Potency is read from the fitted curve at half-maximal effect.

Screening CN(CCO)C(=O)c1cn(C2CCN(Cc3c(F)cccc3Cl)CC2)nn1 returned PINK1 modulator 1%.
Screening COc1cc(Cn2ncc3c4sc(C)cc4n(C)c3c2=O)cc(OC)c1 returned A549 tox -1% and Nrf2 inh 16%.
Screening CC1=C(C(=O)OCC2CCCO2)C(c2cccc(C(F)(F)F)c2)C2=C(CC(c3ccco3)CC2=O)N1 (stereo unspecified) returned A549 tox inconclusive, Nrf2 inh 23µM*, Nrf2 ARE act 4% and Epigenetic derep 1%.
`CSc1ccccc1C(=O)N1CCN(c2cccc(Cl)c2)CC1` gave PINK1 modulator -1%, A549 tox inconclusive, Nrf2 inh 16µM*, Nrf2 ARE act 2% and Epigenetic derep 4%.
Cc1ccc(S(=O)(=O)c2cn(C)c3cc(N4CCCCC4)c(F)cc3c2=O)cc1 was read as PINK1 modulator 1%, A549 tox 9%, Nrf2 inh -17%, Nrf2 ARE act 0% and Epigenetic derep 5%.
COc1ccc(CCNC2CC(=O)N(CCc3ccccc3)C2=O)cc1 (stereo unspecified) was read as PINK1 modulator 10%[38.3 µM], A549 tox 8%, Nrf2 inh 8%, Nrf2 ARE act 0% and Epigenetic derep -5%.
Screening Cc1cccc(/C=N/n2c(C3CCCCC3)n[nH]c2=S)c1 returned PINK1 modulator 7%, A549 tox 5%, Nrf2 inh 3% and Nrf2 ARE act 0%.
`O=C([C@@H]1C[C@@H](Sc2nc3ccccc3[nH]2)CN1Cc1ccc(C(F)(F)F)cc1)N1CCN(c2ccccc2F)CC1` gave PINK1 modulator 2%.
Screening Cc1ncsc1CCOC(=O)c1ccc(N2CCOCC2)c([N+](=O)[O-])c1 returned PINK1 modulator -1%, A549 tox -1%, Nrf2 inh 7%, Nrf2 ARE act 0% and Epigenetic derep 1%.
Screening Cc1ccc2nc(SCC(=O)Nc3ccccc3N3CCOCC3)c(C#N)cc2c1 returned PINK1 modulator 5%, A549 tox -22%, Nrf2 inh inconclusive, Nrf2 ARE act 1% and Epigenetic derep -1%.
For Cc1ccsc1C(=O)N(c1nc2ccccc2s1)c1c(C)cccc1C the results were PINK1 modulator 2%, A549 tox -7%, Nrf2 inh 18µM*, Nrf2 ARE act 0% and Epigenetic derep -1%.
Screening CCc1ccc(Nc2nnc(-c3cc4cc(OC)ccc4oc3=O)s2)cc1 returned PINK1 modulator 2%, A549 tox 3%, Nrf2 ARE act 0% and Epigenetic derep 16µM*.
CCC1CN(CCNC(=O)c2cccc(C(=O)OC)c2)Cc2cc(OC)ccc2O1 (stereo unspecified) was read as PINK1 modulator 0%.
`COc1ccc(CCNC(=O)Cn2c(=O)c3cccn3c3ccccc32)cc1OC` gave PINK1 modulator -1%, A549 tox -17%, Nrf2 inh inconclusive, Nrf2 ARE act 0% and Epigenetic derep 0%.
For COC(=O)c1ccc2nc(-c3ccco3)c(Cc3ccc(OC)cc3C)n2c1 the results were PINK1 modulator 1% and Nrf2 ARE act 11µM*.
Screening O=c1[nH]c(=O)n(-c2ccccc2)c2c1C(C(F)(F)F)(C(F)(F)F)N=C(CCC1CCCCC1)N2 returned PINK1 modulator 16%, A549 tox inconclusive, Nrf2 inh 18µM*, Nrf2 ARE act 0% and Epigenetic derep -3%.
`Cc1nc2cc(NC(=O)[C@@H]3C[C@@H](Sc4ccccn4)CN3Cc3ccccc3F)ccc2s1` gave PINK1 modulator 0%.
CC(C)CCNC(=O)[C@H](CC(C)C)NC(=O)[C@H]1O[C@@H]1C(=O)O was read as Epigenetic derep 1%.
`COc1cc(=O)n2c(c1C(=O)NC(C)c1ccco1)CCN(C(=O)c1[nH]c(C)cc1C)CC2` (stereo unspecified) gave PINK1 modulator 0%.
Cc1ccccc1C(=O)NNC(=S)NC(=O)c1cccs1 was read as PINK1 modulator 2%, A549 tox inconclusive, Nrf2 inh 15µM* and Nrf2 ARE act 9%.
CCOCCCNC(=O)/C(C#N)=C/c1ccc([N+](=O)[O-])o1 was read as PINK1 modulator 0%, A549 tox inconclusive, Nrf2 inh 26µM*, Nrf2 ARE act inconclusive and Epigenetic derep 4µM*.
C(=C\c1ccnc2ccccc12)/c1ccccc1 was read as PINK1 modulator -1%.
